Holding throughout (test): log2 fold change, soluble protein after heating vs DMSO (PISA); higher = thermal stabilisation; K562 cells, 10 uM, 30 min; active = over 0.2 and 3.5 SD of the protein, either way, in both replicates (recomputed)
Compound in one experiment: CN1CCN(CCOc2cc(OC3CCOCC3)c3c(Nc4c(Cl)ccc5c4OCO5)ncnc3c2)CC1 [saracatinib]
In short, it runs like this:
(§1)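 K562 cells at 2×10^6 cells/mL were treated with 10 μM compound for 30 min. Aliquots were heated for 3 min across 48°C-58°C, pooled, and extracted in PBS with 0.5% NP-40 at 4°C; soluble protein was the supernatant after 21,000xg for 90 min. Soluble protein was quantified by TMTpro 16plex LC-MS/MS with channel sums equalised, and reported as log2 fold change in thermal stability against DMSO controls, with values from duplicates.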

Compound in the next experiment: CN1CCN(c2nc(C3=C(c4c[nH]c5ccccc45)C(=O)NC3=O)c3ccccc3n2)CC1 [sotrastaurin]
Put shortly:
as §1

Compound in a further experiment: CN1CC[C@H](c2c(O)cc(O)c3c(=O)cc(-c4ccccc4Cl)oc23)[C@H](O)C1 [alvocidib]
Put shortly:
as §1

Compound in another experiment: CN1CCc2c(c3ccccc3n2Cc2ccc(C(=O)NO)cc2)C1 [Tubastatin A]
Put shortly:
as §1

Compound in experiment [1]: CNC(=O)C1=CC=CC=C1NC2=NC(=NC=C2Cl)NC3=C(C=C(C=C3)N4CCOCC4)OC
Put shortly:
as §1

Compound in the next experiment: CNC(=O)c1ccc(Nc2ncc(C(F)(F)F)c(NCc3nccnc3N(C)S(C)(=O)=O)n2)cc1 [defactinib]
Put shortly:
as §1

Compound in a further experiment: CNCc1ccc(-c2[nH]c3cc(F)cc4c3c2CCNC4=O)cc1 [rucaparib]
Put shortly:
as §1

Compound in experiment [2]: CNc1nc(-c2ccc3c(N)n[nH]c3c2)cc(N2C[C@@H](C(=O)NC3CCCCC3)CC[C@H]2C)n1
In short, it runs like this: as §1

Compound in the next experiment: COC(=O)N[C@@H](C)CNc1nccc(-c2cn(C(C)C)nc2-c2cc(Cl)cc(NS(C)(=O)=O)c2F)n1 [encorafenib]
In short, it runs like this: as §1

Compound in experiment [3]: COC(=O)[C@H](CCSC)NC(=O)C1=C(C=C(C=C1)NC[C@H](CS)N)C2=CC=CC=C2
In short, it runs like this: as §1

About 7,900 targets were measured; listed, in parts, are those with a hit and a random draw of the rest. About 0.6% of all pairs of compound and target were hits. A number with no mark means an inactive call.

In the supplement of paper PMC10849652 one finds log2 fold change data, which are given here for 13 targets.

Chain of UniProt Q86UX7 (Q86UX7 whole entry, looked up): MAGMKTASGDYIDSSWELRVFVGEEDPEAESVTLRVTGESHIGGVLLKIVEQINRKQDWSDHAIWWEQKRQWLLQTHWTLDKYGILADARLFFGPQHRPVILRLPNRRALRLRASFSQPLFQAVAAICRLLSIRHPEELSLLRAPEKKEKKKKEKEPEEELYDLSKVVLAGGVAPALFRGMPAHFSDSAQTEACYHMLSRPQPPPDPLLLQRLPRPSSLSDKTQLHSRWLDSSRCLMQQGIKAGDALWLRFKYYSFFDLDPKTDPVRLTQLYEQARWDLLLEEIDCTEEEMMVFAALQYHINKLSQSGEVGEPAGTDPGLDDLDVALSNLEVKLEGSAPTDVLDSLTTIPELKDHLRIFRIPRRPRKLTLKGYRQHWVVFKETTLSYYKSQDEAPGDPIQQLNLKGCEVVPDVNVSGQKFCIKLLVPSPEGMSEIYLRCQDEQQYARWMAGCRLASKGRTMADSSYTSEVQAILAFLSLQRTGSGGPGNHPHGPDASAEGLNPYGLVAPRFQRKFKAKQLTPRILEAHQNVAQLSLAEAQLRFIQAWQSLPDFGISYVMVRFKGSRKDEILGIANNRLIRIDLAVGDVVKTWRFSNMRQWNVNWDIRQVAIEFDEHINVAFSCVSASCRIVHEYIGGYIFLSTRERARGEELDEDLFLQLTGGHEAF
Chain of UniProt Q03013 (Q03013 whole entry, looked up): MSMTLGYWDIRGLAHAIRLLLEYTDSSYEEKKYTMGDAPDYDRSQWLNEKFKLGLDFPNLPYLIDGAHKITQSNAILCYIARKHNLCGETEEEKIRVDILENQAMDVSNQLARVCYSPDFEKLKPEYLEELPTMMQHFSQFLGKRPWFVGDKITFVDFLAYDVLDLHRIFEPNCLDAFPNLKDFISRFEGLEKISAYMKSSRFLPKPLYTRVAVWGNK
Chain of UniProt P31150 (P31150 whole entry, looked up): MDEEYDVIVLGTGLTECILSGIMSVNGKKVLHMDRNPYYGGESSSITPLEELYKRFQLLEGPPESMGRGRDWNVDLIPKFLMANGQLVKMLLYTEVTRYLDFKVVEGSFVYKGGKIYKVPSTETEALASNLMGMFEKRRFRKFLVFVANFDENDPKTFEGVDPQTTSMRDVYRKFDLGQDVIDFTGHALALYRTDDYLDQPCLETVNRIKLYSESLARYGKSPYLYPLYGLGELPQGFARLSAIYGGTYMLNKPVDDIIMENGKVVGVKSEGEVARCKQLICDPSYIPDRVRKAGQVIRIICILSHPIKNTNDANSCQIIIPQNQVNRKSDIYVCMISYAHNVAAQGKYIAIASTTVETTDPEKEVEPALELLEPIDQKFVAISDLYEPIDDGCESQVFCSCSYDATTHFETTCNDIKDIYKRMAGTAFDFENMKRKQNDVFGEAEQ
Chain of UniProt P29083 (P29083 whole entry, looked up): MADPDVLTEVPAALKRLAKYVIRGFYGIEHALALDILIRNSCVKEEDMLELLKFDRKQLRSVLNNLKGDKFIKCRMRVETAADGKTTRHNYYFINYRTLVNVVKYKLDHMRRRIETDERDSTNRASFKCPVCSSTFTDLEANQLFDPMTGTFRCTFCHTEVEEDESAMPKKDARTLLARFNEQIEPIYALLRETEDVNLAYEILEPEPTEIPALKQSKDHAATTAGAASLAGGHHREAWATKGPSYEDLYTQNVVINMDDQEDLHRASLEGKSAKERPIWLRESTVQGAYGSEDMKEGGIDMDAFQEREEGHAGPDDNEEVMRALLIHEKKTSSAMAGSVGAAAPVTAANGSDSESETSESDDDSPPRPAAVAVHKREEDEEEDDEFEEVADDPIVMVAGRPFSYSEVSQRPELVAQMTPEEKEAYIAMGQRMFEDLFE
Chain of UniProt Q9Y6M1 (Q9Y6M1 whole entry, looked up): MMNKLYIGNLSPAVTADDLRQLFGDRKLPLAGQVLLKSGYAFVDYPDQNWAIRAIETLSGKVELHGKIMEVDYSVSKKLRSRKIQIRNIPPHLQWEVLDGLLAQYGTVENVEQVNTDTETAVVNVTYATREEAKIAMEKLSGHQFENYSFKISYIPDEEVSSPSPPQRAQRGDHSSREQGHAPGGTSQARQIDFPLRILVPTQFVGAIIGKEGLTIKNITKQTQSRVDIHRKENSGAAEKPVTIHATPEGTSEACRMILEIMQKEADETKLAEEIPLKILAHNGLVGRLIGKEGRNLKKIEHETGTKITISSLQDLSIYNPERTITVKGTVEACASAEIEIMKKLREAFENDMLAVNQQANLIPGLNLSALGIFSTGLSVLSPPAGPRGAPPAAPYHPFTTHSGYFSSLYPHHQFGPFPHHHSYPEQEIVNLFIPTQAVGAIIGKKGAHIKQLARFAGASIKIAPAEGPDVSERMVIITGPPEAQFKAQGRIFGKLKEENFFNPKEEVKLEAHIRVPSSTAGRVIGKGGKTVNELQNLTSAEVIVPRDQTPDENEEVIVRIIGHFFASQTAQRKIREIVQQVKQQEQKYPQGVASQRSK
Chain of UniProt Q10471 (Q10471 whole entry, looked up): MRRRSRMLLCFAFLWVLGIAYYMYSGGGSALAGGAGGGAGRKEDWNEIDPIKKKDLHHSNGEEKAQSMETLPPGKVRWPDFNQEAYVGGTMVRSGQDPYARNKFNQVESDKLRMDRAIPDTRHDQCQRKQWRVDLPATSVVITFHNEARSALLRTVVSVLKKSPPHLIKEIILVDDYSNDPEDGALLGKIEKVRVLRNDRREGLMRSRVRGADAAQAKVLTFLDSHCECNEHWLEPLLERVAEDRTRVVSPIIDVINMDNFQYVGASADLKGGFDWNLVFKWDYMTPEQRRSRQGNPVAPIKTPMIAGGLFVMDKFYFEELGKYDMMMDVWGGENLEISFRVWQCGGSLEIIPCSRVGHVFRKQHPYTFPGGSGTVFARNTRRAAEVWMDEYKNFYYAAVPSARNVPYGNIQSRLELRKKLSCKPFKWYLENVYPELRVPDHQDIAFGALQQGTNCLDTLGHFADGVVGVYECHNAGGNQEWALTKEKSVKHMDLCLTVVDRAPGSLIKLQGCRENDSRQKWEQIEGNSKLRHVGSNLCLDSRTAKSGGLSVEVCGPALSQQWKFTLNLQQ
Chain of UniProt Q9Y248 (Q9Y248 whole entry, looked up): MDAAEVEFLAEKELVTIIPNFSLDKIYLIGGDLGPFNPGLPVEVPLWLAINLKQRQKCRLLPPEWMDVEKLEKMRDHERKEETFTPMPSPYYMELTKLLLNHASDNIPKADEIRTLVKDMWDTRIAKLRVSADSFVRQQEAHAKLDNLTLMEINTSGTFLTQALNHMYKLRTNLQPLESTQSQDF
Chain of UniProt Q9P2H3 (Q9P2H3 whole entry, looked up): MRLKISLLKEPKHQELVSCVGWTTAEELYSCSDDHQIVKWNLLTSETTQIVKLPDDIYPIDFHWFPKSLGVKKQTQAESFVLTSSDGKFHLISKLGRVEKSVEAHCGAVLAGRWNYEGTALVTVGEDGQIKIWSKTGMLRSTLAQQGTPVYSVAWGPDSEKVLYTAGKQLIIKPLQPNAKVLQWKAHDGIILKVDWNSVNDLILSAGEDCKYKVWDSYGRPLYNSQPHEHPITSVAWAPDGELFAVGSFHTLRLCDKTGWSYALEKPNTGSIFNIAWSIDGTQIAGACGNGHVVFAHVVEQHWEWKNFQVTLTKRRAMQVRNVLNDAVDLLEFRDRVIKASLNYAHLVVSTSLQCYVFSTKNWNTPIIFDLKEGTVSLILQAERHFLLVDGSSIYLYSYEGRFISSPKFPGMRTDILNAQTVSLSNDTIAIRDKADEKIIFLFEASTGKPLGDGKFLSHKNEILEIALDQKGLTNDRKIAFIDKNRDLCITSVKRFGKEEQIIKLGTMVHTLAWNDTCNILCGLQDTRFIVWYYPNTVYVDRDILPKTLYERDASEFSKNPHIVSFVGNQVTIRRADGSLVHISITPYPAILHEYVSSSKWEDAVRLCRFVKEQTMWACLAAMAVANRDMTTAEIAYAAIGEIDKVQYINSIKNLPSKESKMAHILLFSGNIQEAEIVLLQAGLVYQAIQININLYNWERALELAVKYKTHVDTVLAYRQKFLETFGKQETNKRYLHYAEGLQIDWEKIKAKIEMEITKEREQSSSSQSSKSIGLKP
Chain of UniProt O43524 (O43524 whole entry, looked up): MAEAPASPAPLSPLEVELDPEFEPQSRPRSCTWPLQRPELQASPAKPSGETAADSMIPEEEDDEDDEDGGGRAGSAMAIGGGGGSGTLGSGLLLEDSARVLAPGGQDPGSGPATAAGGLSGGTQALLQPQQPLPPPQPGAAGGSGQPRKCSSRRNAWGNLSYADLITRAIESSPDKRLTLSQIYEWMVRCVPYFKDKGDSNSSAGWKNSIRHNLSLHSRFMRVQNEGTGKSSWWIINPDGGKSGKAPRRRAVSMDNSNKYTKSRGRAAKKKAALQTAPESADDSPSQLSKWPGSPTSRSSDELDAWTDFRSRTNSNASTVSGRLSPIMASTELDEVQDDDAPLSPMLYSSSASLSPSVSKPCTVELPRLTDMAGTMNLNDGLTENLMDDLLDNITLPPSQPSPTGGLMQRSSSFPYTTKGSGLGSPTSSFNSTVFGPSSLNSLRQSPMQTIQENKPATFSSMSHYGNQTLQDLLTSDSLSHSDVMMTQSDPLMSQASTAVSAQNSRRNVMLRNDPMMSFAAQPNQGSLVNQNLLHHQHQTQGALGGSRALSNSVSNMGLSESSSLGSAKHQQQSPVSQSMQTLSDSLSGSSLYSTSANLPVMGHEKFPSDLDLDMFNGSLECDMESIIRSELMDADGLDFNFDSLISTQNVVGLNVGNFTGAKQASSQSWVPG
Chain of UniProt Q9H6D7 (Q9H6D7 whole entry, looked up): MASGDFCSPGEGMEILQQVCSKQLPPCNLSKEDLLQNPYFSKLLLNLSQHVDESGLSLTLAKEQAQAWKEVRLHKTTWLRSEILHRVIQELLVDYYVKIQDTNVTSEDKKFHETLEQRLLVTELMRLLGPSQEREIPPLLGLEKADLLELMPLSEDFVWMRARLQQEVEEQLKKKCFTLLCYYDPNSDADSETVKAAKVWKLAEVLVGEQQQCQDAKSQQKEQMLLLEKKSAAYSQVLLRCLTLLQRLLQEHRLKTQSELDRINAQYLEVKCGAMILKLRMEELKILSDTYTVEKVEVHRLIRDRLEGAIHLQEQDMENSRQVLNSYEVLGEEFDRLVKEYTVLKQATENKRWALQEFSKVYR

As for HIST2H3A (UniProt Q71DI3), the log2 fold change was -0.196 with saracatinib; 0.063 with sotrastaurin; 0.165 with alvocidib; 0.17 in the experiment with Tubastatin A; -0.166 in experiment [1]; 0.339 with defactinib. In addition, the log2 fold change with rucaparib was 0.306; in experiment [2], 0.185; in the experiment with encorafenib it was -0.063; in experiment [3], 0.093.
FERMT3 (UniProt Q86UX7): the log2 fold change in the experiment with saracatinib is 0.019; with sotrastaurin it was -0.016; in the experiment with alvocidib, -0.055; with Tubastatin A it was -0.003; in experiment [1], 0.008; in the experiment with defactinib it was -0.069. Besides, the log2 fold change with rucaparib is -0.003; in experiment [2] it was 0.036; in the experiment with encorafenib, 0.063; in experiment [3], -0.03.
On to IGF2BP2 (UniProt Q9Y6M1), for which the log2 fold change is -0.122 in the experiment with saracatinib; -0.035 in the experiment with sotrastaurin; 0.209 with alvocidib; 0.168 in the experiment with Tubastatin A; 0.044 in experiment [1]; 0.147 in the experiment with defactinib. The log2 fold change is 0.446 in the experiment with rucaparib, 0.145 in experiment [2], 0.106 in the experiment with encorafenib and -0.066 in experiment [3].
Take GALNT2 (UniProt Q10471): the log2 fold change with saracatinib was -0.025; in the experiment with sotrastaurin it was 0.005; with alvocidib, -0.012; in the experiment with Tubastatin A it was 0.013; in experiment [1] it was 0.004; with defactinib, 0.023. Further, the log2 fold change is -0.046 with rucaparib, -0.015 in experiment [2], 0.036 with encorafenib and -0.017 in experiment [3].
Turning to GDI1 (UniProt P31150), the log2 fold change with saracatinib is 0.017; with sotrastaurin, 0.012; with alvocidib, -0.067; with Tubastatin A, -0.025; in experiment [1] it was 0.012; in the experiment with defactinib, -0.046. Also, the log2 fold change with rucaparib was -0.042; in experiment [2] it was -0.015; with encorafenib, 0.006; in experiment [3], 0.009.
For FOXO3 (UniProt O43524), the log2 fold change with saracatinib was -0.017; with sotrastaurin it was 0.004; with alvocidib, -0.124; with Tubastatin A, 0.051; in [1], -0.167; with defactinib it was -0.037. In addition, the log2 fold change was -0.077 in the experiment with rucaparib, -0.208 in experiment [2], 0.16 with encorafenib and 0.021 in experiment [3].
Take GSTM4 (UniProt Q03013): the log2 fold change in the experiment with saracatinib was -0.106; with sotrastaurin, -0.066; with alvocidib, -0.065; with Tubastatin A it was -0.044; in experiment [1], 0.003; in the experiment with defactinib, -0.086. The log2 fold change was -0.385 (active) in the experiment with rucaparib, 0.06 in experiment [2], -0.238 with encorafenib and 0.093 in [3].
Consider IFT80 isoform 3 (UniProt Q9P2H3), for which the log2 fold change in the experiment with saracatinib is -0.016; with sotrastaurin it was 0.029; with alvocidib, -0.091; in the experiment with Tubastatin A it was 0.094; in experiment [1] it was 0.01; with defactinib it was -0.023. The log2 fold change in the experiment with rucaparib is 0.029; in [2], -0.007; with encorafenib, 0.056; in experiment [3], 0.014.
Consider HIST2H2BF isoform 2 (UniProt Q5QNW6), for which the log2 fold change in the experiment with saracatinib is -0.084; with sotrastaurin, 0.074; with alvocidib, 0.144; with Tubastatin A, 0.093; in [1], -0.044; in the experiment with defactinib, 0.313. Besides, the log2 fold change with rucaparib was 0.325; in [2], 0.039; with encorafenib, 0.015; in experiment [3], 0.05.
As to GTF2E1 (UniProt P29083), the log2 fold change with saracatinib was -0.026; in the experiment with sotrastaurin, -0.11; in the experiment with alvocidib it was -0.148; with Tubastatin A, 0.064; in [1], 0; in the experiment with defactinib, -0.272. Besides, the log2 fold change with rucaparib was -0.126; in experiment [2] it was -0.047; in the experiment with encorafenib it was 0.199; in experiment [3], -0.099.
With GTF2B (UniProt Q00403), the log2 fold change in the experiment with saracatinib is -0.155; with sotrastaurin, -0.103; in the experiment with alvocidib it was -0.22; in the experiment with Tubastatin A it was 0.135; in [1] it was -0.013; with defactinib, -0.144. In addition, the log2 fold change with rucaparib was -0.017; in experiment [2] it was 0.026; with encorafenib, 0.023; in [3], -0.01.
With HAUS4 (UniProt Q9H6D7), the log2 fold change is 0.466 with saracatinib; -0.194 with sotrastaurin; 0.035 with alvocidib; 0.044 with Tubastatin A; 0.195 in [1]; 0.019 with defactinib. Moreover, the log2 fold change with rucaparib is 0.337; in experiment [2], 0.044; with encorafenib it was 0.194; in experiment [3], -0.03.
Take GINS2 (UniProt Q9Y248): the log2 fold change with saracatinib was -0.078; in the experiment with sotrastaurin, -0.17; in the experiment with alvocidib it was -0.181; with Tubastatin A it was 0.076; in experiment [1], 0.025; with defactinib, -0.067. Also, the log2 fold change was -0.005 with rucaparib, 0.203 in [2], 0.017 in the experiment with encorafenib and 0.057 in [3].
